Screening results: PubChem, The Scripps Research Institute Molecular Screening Center
Most compounds without a hit are left out; they make up all but 3.5% or so of the library.
GPR151 activ: activators of human GPR151. PathHunter beta-arrestin GPR151 cells, luminescence. activation, % at 11.2 µM. 650,000 compounds, 1% hits; in the data active means activation above about 4.9%;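 further: 0% = median of compound wells and 100% = cells with positive control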
FBW7 activator: activators of human E3 ligase FBW7 | AlphaScreen FBW7–phospho-cyclin E peptide binding, activator screen | normalized activity (activation), % at 26.1 µM | 650,000 compounds, 0.13% hits | AID 1259310; in the data active means normalized activity above about 1.9%;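 further: purified mutant Fbw7 with reduced substrate affinity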
Target sequence (Q969H0 whole entry, looked up): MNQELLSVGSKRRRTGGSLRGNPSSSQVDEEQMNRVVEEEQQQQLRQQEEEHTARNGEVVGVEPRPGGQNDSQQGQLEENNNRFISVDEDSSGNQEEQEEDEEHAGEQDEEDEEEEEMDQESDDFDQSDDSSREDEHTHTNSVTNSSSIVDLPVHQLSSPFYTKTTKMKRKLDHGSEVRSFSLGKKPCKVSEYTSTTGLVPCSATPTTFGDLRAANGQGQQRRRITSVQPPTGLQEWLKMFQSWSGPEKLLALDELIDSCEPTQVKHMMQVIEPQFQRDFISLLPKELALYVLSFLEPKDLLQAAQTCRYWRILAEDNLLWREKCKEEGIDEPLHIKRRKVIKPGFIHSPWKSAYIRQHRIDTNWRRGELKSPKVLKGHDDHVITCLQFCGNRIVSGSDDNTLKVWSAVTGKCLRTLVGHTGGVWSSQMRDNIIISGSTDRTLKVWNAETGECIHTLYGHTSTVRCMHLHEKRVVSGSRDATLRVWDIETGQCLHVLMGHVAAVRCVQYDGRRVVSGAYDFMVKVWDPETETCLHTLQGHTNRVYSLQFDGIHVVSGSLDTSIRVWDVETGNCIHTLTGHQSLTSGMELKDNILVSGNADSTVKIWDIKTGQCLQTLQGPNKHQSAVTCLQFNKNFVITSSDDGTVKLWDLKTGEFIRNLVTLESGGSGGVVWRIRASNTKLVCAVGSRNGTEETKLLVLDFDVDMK
MITF inh: blocks human microphthalmia-associated transcription factor; O75030; AID 1259374; 650,000 compounds, 0.91% hits; inhibition, % at 2.6 µM; AlphaScreen MITF homodimerization, bead proximity signal; in the data active means inhibition above about 50%;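 further: 0% = vehicle wells with protein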
TEAD-YAP inh: TEAD-YAP interaction inhibition. HEK-TIYL cells, TEAD-Gal4/YAP UAS-luciferase luminescence. inhibition, % at 9.12 µM. 640,000 compounds, 1.4% hits. AID 1259422; in the data active means inhibition above about 32%;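 further: 0% = median of test compound wells and 100% = reference inhibitor wells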
* = called active by the depositor.

How did O=C(O)c1cc(-c2ccc(O)c(O)c2)nc2n[nH]c(-c3ccccc3)c12 do in these assays?
GPR151 activ: 1.1; FBW7 activator: -0.2; MITF inh: 81.3*; TEAD-YAP inh: -8.0

What do the screens show for `O=C(CN1c2cccc3cccc(c23)S1(=O)=O)Nc1ccc(F)c(F)c1`?
GPR151 activ: 0.1; FBW7 activator: -0.2; MITF inh: -4.6; TEAD-YAP inh: -8.1

Results for CC(=O)c1ccc(C(=O)N2CCOc3ccc(CN4CCN(C(C)=O)CC4)cc3C2)cc1 ?
GPR151 activ: -0.4; FBW7 activator: 2.3*; MITF inh: 5.5; TEAD-YAP inh: 4.8

How did COc1cccc(C2=NN3C(C2)c2cccc(OC)c2OC3c2cccc(OC)c2)c1 (stereo not drawn) do in these assays?
GPR151 activ: -0.1; FBW7 activator: -0.1; MITF inh: 6.1; TEAD-YAP inh: 37.6*

How did COc1ccc(-c2nc(C(N)=O)c3[nH]c(=O)n(-c4ccccc4OC)c3n2)cc1 do in these assays?
GPR151 activ: 0.9; FBW7 activator: 0.0; MITF inh: 4.9; TEAD-YAP inh: 48.4*

What do the screens show for `CCC(C)NC(=O)C1c2ccccc2C(=O)N(Cc2ccc(F)cc2)C1c1ccc(OC)cc1` (stereo not drawn)?
GPR151 activ: 0.5; FBW7 activator: -0.2; MITF inh: -7.1; TEAD-YAP inh: -2.7

Results for CC(C)CCNC(=O)CN(C(=O)c1snc(C(N)=O)c1N)c1ccccc1F ?
GPR151 activ: 1.1; FBW7 activator: 2.1*; MITF inh: 2.5; TEAD-YAP inh: -0.5

What do the screens show for `Cc1cnc(CNc2cc(-c3ccccc3F)nc(-c3cccnc3)n2)nc1`?
GPR151 activ: 0.4; FBW7 activator: -0.4; MITF inh: 14.9; TEAD-YAP inh: 43.3*

What do the screens show for `Cc1c(C(=O)Nc2nc3ccccc3s2)sc2nc(C)n(C)c(=O)c12`?
GPR151 activ: -1.6; FBW7 activator: 0.2; MITF inh: 0.2; TEAD-YAP inh: 44.5*

How did O=C1NC(=S)NC(=O)C1=CN1CCCc2ccccc21 do in these assays?
GPR151 activ: 0.2; FBW7 activator: 2.5*; MITF inh: 30.8; TEAD-YAP inh: 14.0

What do the screens show for `O=[N+]([O-])c1nn(-c2ccc3c(c2)OCCO3)n(O)c1=Nc1ccccc1`?
GPR151 activ: -1.2; FBW7 activator: -0.3; MITF inh: 0.0; TEAD-YAP inh: 88.8*

How did CCOC(=O)/C=C(\Nc1ccc(C)cc1N)c1ccccc1 do in these assays?
GPR151 activ: -9.2; FBW7 activator: -0.1; MITF inh: -9.7; TEAD-YAP inh: 37.9*

Results for COc1cc(Nc2nc(-c3cccc(C(C)=O)c3)nc3nc[nH]c23)cc(OC)c1OC ?
GPR151 activ: 0.1; FBW7 activator: 1.9*; MITF inh: 10.0; TEAD-YAP inh: 30.2

What do the screens show for `COC(=O)c1ccc(NC2SC(=O)NC2=O)cc1` (stereo not drawn)?
GPR151 activ: 0.0; FBW7 activator: 0.0; MITF inh: 9.3; TEAD-YAP inh: 9.6

Results for COCCNc1ccc2ncc(-c3cccc(C(C)=O)c3)n2n1 ?
GPR151 activ: 2.6; FBW7 activator: -0.1; MITF inh: -5.4; TEAD-YAP inh: 7.0

How did COc1cc(O)cc(OC)c1OC do in these assays?
GPR151 activ: 3.1; FBW7 activator: -0.1; MITF inh: -11.0; TEAD-YAP inh: 63.3*

What do the screens show for `Cc1nc2sccn2c1CN1CCc2ccc(NC(=O)C3CCCO3)cc2C1` (stereo not drawn)?
GPR151 activ: 1.0; FBW7 activator: 0.0; MITF inh: 12.0; TEAD-YAP inh: 37.2*

What do the screens show for `O=C(/C=C/Nc1ccc(I)cc1)c1cccs1`?
GPR151 activ: 0.4; FBW7 activator: 0.0; MITF inh: 23.3; TEAD-YAP inh: 41.1*

How did COC(=O)c1ccccc1NC(=O)CN1C(=O)c2ccc([N+](=O)[O-])cc2C1=O do in these assays?
GPR151 activ: -0.9; FBW7 activator: 0.4; MITF inh: 8.0; TEAD-YAP inh: 2.0

What do the screens show for `COc1cc(/C=C2/C(=O)ON=C2c2ccccc2)ccc1O`?
GPR151 activ: 0.6; FBW7 activator: 0.0; MITF inh: 69.4*; TEAD-YAP inh: -2.9

Results for CC(=O)Oc1ccc(/C=C/c2ccc3cccc(OC(C)=O)c3n2)cc1[N+](=O)[O-] ?
GPR151 activ: -7.4; FBW7 activator: 0.0; MITF inh: 21.3; TEAD-YAP inh: -6.5

What do the screens show for `CC(NC(=O)c1ccc(Cl)cc1)c1nnc(SCC(=O)Nc2ccccc2F)n1C` (stereo not drawn)?
GPR151 activ: 3.1; FBW7 activator: 0.9; MITF inh: 13.5; TEAD-YAP inh: -1.1

What do the screens show for `COc1ccc(CCNC(=O)c2sc3ncnc(N4CCN(c5ccccn5)CC4)c3c2C)cc1OC`?
GPR151 activ: 0.4; FBW7 activator: 0.1; MITF inh: -4.8; TEAD-YAP inh: 69.8*

What do the screens show for `Cc1c(Nc2ccc(Br)cc2C(=O)c2ccccc2)nc2ccc(Br)cc2c1-c1ccccc1`?
GPR151 activ: -0.7; FBW7 activator: -0.1; MITF inh: 3.8; TEAD-YAP inh: -5.2

Results for CCN(CC)CC(=O)Nc1ccc2c(c1)OCO2 ?
GPR151 activ: -0.2; FBW7 activator: -0.3; MITF inh: 3.3; TEAD-YAP inh: -2.2

How did CC(=O)NS(=O)(=O)c1ccc(NC(=O)Nc2ccccc2)cc1 do in these assays?
GPR151 activ: -1.2; FBW7 activator: 0.1; MITF inh: 3.0; TEAD-YAP inh: 2.6

Results for Fc1ccccc1-c1cnc2c(NCc3cccs3)nccn12 ?
GPR151 activ: -1.4; FBW7 activator: 0.0; MITF inh: 3.8; TEAD-YAP inh: -4.3

How did O=C(N/N=C/c1ccc(O)cc1O)c1ccc[n+](CCO)c1 do in these assays?
GPR151 activ: 2.6; FBW7 activator: -1.1; MITF inh: 101.5*; TEAD-YAP inh: 6.9

What do the screens show for `CCN(C(=O)Cn1ncc2c1-c1cc(C)ccc1OC2)c1ccccc1F`?
GPR151 activ: 0.2; FBW7 activator: -0.4; MITF inh: -1.4; TEAD-YAP inh: -15.0

What do the screens show for `CCN(CC)c1ccc(C(=O)c2ccc(N(CC)CC)cc2)cc1`?
GPR151 activ: 2.1; FBW7 activator: 0.2; MITF inh: 1.2; TEAD-YAP inh: 33.8*

What do the screens show for `CC(=O)c1cc(C)ccc1OC(=O)c1ccc(Br)cc1`?
GPR151 activ: 2.1; FBW7 activator: 0.0; MITF inh: 3.6; TEAD-YAP inh: 0.5

What do the screens show for `O=C(Nc1ccc(S(=O)(=O)Nc2nccs2)cc1)c1cc2ccccc2oc1=O`?
GPR151 activ: 2.7; FBW7 activator: 0.3; MITF inh: 7.2; TEAD-YAP inh: -16.6

Results for O=C(NC1(Cc2ccccc2F)N=C2C=CC=CN2C1=O)c1ccccc1 (stereo not drawn) ?
GPR151 activ: -0.1; FBW7 activator: -0.2; MITF inh: -1.6; TEAD-YAP inh: -4.5

What do the screens show for `CCN(CC)c1ccc(C(=O)O)cc1`?
GPR151 activ: 1.3; FBW7 activator: 0.4; MITF inh: 4.1; TEAD-YAP inh: -8.2

What do the screens show for `O=C(NCCCO)c1ccc(/C=N/O)nc1`?
GPR151 activ: -0.4; FBW7 activator: 0.1; MITF inh: 18.7; TEAD-YAP inh: 3.1

What do the screens show for `CN(Cc1ccccc1)C(=O)c1cc(COc2cccc3cnccc23)on1`?
GPR151 activ: -2.6; FBW7 activator: 0.2; MITF inh: 12.3; TEAD-YAP inh: 33.4*

How did CCc1ccc(C2=CC(c3cccc(OC)c3OC)n3ncnc3N2)cc1 (stereo not drawn) do in these assays?
GPR151 activ: 1.7; FBW7 activator: -0.1; MITF inh: 1.7; TEAD-YAP inh: -5.9

How did Cc1cccc(Cc2nnc(CCC(=O)NCc3cn4ccccc4n3)o2)c1 do in these assays?
GPR151 activ: -1.5; FBW7 activator: 0.1; MITF inh: 0.1; TEAD-YAP inh: 1.0
